Results on five compounds are retold here after PubChem BioAssay (Tox21).

Values without a mark were called inactive. Inconclusive results are not listed. Calls of active or inactive are those of the source. Unless noted, calls come from the whole dose curve; as a rule, active = well fitted curve in the direction sought with a large enough effect in the repeat runs; inconclusive = weak or mixed curves; inactive = no such curve, though single readings can be large; an effect the other way counts as inactive or inconclusive.

A short description of test [1]: qHTS assay to identify small molecule antagonists of the constitutive androstane receptor (CAR) signaling pathway - cell viability counter screen (AID 1224837). Note: nearly all actives have a fitted effect of over 45% in size. Note: potency is the fitted concentration of half-maximal effect. Put shortly:
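CITCO at 50 nM final was added alongside compounds (15 concentrations) to double-stable hCAR/CYP2B6-2.2kb HepG2 cells. Following 23 hr at 37 C, cell viability was quantified by CellTiter-Fluor fluorescence intensity.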
For orientation: In qHTS, concentration-response curves come from the screen itself.

Test [2] can be described thus: qHTS assay to identify small molecule antagonists of the estrogen related receptor signaling pathway with the pleiotropic PPARgamma coactivator (PGC) from Tox21 10K library - cell viability counter screen (AID 1224840; active = well fitted cell-killing curve with a large enough effect in the repeat runs, not every such curve was filed as active; note: nearly all actives have a fitted effect of over 40% in size; note: potency is the fitted concentration of half-maximal effect). Put shortly: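 Readout: fluorescence intensity from CellTiter-Fluor after 30 min at 37 C/5% CO2. Preceded by 17.5 h treatment of PGC/ERR cells with DMSO-dissolved compounds, added 6 h post-seeding.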

The target in test [3] is Thyrotropin receptor (Homo sapiens) (UniProt P16473). Put plainly: qHTS assay to identify small molecule agonists of the thyroid stimulating hormone receptor (TSHR) signaling pathway (AID 1224843; calls by dose curve; note: nearly all actives have a fitted effect of over 45% in size). Put shortly: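 Agonist activity read as cAMP rise via d2/cryptate HTRF competition, 1 h room-temperature detection, in HEK293 cells expressing TSHR. Fifteen-point titrations, each run in triplicate, with a 30 min room-temperature incubation beforehand.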

Test [4] in a line: qHTS assay to identify small molecule agonists of the hypoxia (HIF-1) signaling pathway - cell viability counter screen (AID 1224844; calls by dose curve; note: nearly all actives have a fitted effect of over 50% in size; note: potency is the fitted concentration of half-maximal effect). Put shortly:
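In this counter screen, HRE-bla ME-180 cell viability after 17 hrs of compound exposure at 37C was read by CellTiter-Glo luminescence, multiplexed with the beta-lactamase reporter measurement.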

The nature of test [5]: qHTS assay to identify small molecule agonists of H2AX (AID 1224845; active = well fitted activation curve with a large enough effect in the signal ratio in the repeat runs, not every such curve was filed as active; the % refers to the signal ratio; note: potency is the fitted concentration of half-maximal effect). Put shortly:
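Phospho-H2AX Ser139 measured by HTRF (ex 320 nm; em 665 and 620 nm) after 24 hr antibody incubation. Compounds, 15 concentrations, 0.76% DMSO, were applied to CHO-K1 cells for 3hr at 37C before lysis.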

A short description of test [6]: qHTS assay to identify small molecule agonists of the hypoxia (HIF-1) signaling pathway (AID 1224846; active = well fitted activation curve with a large enough effect in the signal ratio in the repeat runs, not every such curve was filed as active; the % refers to the signal ratio). The procedure, abridged:
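ME-180 HRE-bla reporter cells; compounds in DMSO, 17 h at 37C; read-out beta-lactamase via CCF4-AM FRET.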

Test [7] can be described thus: qHTS assay to identify small molecule agonists of H2AX - cell viability counter screen (AID 1224847; calls by dose curve; note: nearly all actives have a fitted effect of over 30% in size; note: potency is the fitted concentration of half-maximal effect). The procedure, abridged: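 CHO-K1 cells plated overnight at 37C, then exposed 3 h at 37C to compounds at 15 concentrations (0.76% DMSO final). Viability by CellTiter-Glo luminescence after 30 min at room temperature.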
The nature of test [8]: qHTS RealTime-Glo MT Cell Viability Assay in HepG2 cells - 24 hour (AID 1224867). Note: nearly all actives have a fitted effect of over 50% in size. Note: potency is the fitted concentration of half-maximal effect. The procedure, abridged:
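HepG2 cells were seeded at 600 cells/well together with NanoLuc luciferase and a cell-permeant prosubstrate, preincubated 5 h at 37 C/5% CO2, then pin-dosed with compounds in DMSO. Nonlytic luminescence from viable cells was read at each time point.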

A short description of test [9]: qHTS RealTime-Glo MT Cell Viability Assay in HEK293 cells - 32 hour (AID 1224868). Note: nearly all actives have a fitted effect of over 50% in size. Note: potency is the fitted concentration of half-maximal effect. The procedure, abridged: (§1)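 HEK293 cells were seeded at 600 cells/well together with NanoLuc luciferase and cell-permeant prosubstrate, preincubated 5 h at 37 C/5% CO2, then given compound in DMSO by pintool. Luminescence from viable-cell prosubstrate reduction was read repeatedly over 40 h.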

Test [10] in a line: A CellTox Green Cytotoxicity Assay to monitor cytotoxicity in HEK293 cells - 0 hour (AID 1224869). Note: nearly all actives have a fitted effect of over 50% in size. Note: potency is the fitted concentration of half-maximal effect. Put shortly:
(§2)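 Real-time, in one plate: 600 HEK293 cells/well with dead-cell DNA dye, pinned compound after 5 h, 37 C incubation over 40 h; viable cells give no appreciable fluorescence.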

Test [11] can be described thus: qHTS RealTime-Glo MT Cell Viability Assay in HepG2 cells - 40 hour (AID 1224870). Note: nearly all actives have a fitted effect of over 50% in size. Note: potency is the fitted concentration of half-maximal effect. The procedure, abridged:
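Real-time viability: cells seeded at 600 per well together with NanoLuc and cell-permeant prosubstrate, compounds added after 5 h incubation. Luminescence tracked at 0, 8, 16, 24, 32 and 40 h of exposure.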

Test [12] is described as follows: A CellTox Green Cytotoxicity Assay to monitor cytotoxicity in HEK293 cells - 40 hour (AID 1224871). Note: nearly all actives have a fitted effect of over 45% in size. Note: potency is the fitted concentration of half-maximal effect. Put shortly:
as §2

The nature of test [13]: qHTS RealTime-Glo MT Cell Viability Assay in HEK293 cells - 16 hour (AID 1224872). Note: nearly all actives have a fitted effect of over 50% in size. Note: potency is the fitted concentration of half-maximal effect. Put shortly:
as §1

Test [14] has as its target Nuclear receptor subfamily 1 group I member 3 (Homo sapiens) (UniProt Q14994). Put plainly: qHTS assay to identify small molecule antagonists of the constitutive androstane receptor (CAR) signaling pathway (AID 1224838). Note: nearly all actives have a fitted effect of over 40% in size. Note: potency is the fitted concentration of half-maximal effect. Put shortly: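 Inhibition of CITCO-driven (50 nM final) CYP2B6 reporter expression is measured in HepG2 cells stably carrying hCAR. Fifteen compound concentrations are applied for 24 h at 37 C, followed by luciferase luminescence.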

Test [15] shares this target. Put plainly: qHTS assay to identify small molecule agonists of the constitutive androstane receptor (CAR) signaling pathway (AID 1224839). Note: nearly all actives have a fitted effect of over 15% in size. Note: potency is the fitted concentration of half-maximal effect. The procedure, abridged: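 HepG2 cells stably co-transfected with hCAR and a CYP2B6-2.2kb luciferase reporter; compounds at 15 concentrations with 0.75 uM PK11195 present. After 24 hr at 37 C, luciferase read by ONE-Glo luminescence.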

Test [16] in a line: qHTS assay to identify small molecule antagonists of the estrogen related receptor signaling pathway with the pleiotropic PPARgamma coactivator (PGC) from Tox21 10K library (AID 1224841; call rule not given here; note: potency is the fitted concentration of half-maximal effect). Put shortly:
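One-Glo luminescence, measured after half an hour at room temperature, quantified reporter output of PGC/ERR cells. These had been plated at 2,000 per well, incubated 6 h, dosed with compounds in DMSO, then kept 18 h at 37 C.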

Test [17] can be described thus: qHTS assay to identify small molecule agonists of the estrogen related receptor signaling pathway with the pleiotropic PPARgamma coactivator (PGC) from Tox21 10K library (AID 1224842). Note: nearly all actives have a fitted effect of over 15% in size. The procedure, abridged: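 Luminescence from One-Glo (30 min, room temperature) measured after PGC/ERR cells had 18 h at 37 C with pinned compound (23 nL in DMSO). Cells had been seeded at 2,000 per well and pre-incubated 6 h.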

Test [18] can be described thus: qHTS assay to identify small molecule antagonists of the estrogen related receptor (ERR) signaling pathway from Tox21 library (AID 1224848). Note: nearly all actives have a fitted effect of over 50% in size. Note: potency is the fitted concentration of half-maximal effect. Put shortly:
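Luciferase luminescence (ONE-Glo, 30 min room temperature) was the read-out. Cells of the NTP-supplied ERR line, 2,000 per well, were given 6 h at 37 C before compound addition in DMSO and 18 h exposure at 37 C.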

Test [19] in a line: qHTS assay to identify small molecule agonists of the estrogen related receptor (ERR) signaling pathway from Tox21 library (AID 1224849; calls by dose curve; note: nearly all actives have a fitted effect of over 15% in size). The conditions noted are these: ERR reporter cell line, ONE-Glo luciferase, 18 h; at 92.4 µM (top of the series) unless noted. The procedure, abridged:
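Luciferase activity in ERR pathway reporter cells served as the agonist readout; exposure lasted 18 h at 37 C, with ONE-Glo detection after 30 min at room temperature.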
% is set by controls: 0 for no effect and ±100 for the full control effect.

Sequence of Nuclear receptor subfamily 1 group I member 3 (Homo sapiens) (Q14994 whole entry, looked up): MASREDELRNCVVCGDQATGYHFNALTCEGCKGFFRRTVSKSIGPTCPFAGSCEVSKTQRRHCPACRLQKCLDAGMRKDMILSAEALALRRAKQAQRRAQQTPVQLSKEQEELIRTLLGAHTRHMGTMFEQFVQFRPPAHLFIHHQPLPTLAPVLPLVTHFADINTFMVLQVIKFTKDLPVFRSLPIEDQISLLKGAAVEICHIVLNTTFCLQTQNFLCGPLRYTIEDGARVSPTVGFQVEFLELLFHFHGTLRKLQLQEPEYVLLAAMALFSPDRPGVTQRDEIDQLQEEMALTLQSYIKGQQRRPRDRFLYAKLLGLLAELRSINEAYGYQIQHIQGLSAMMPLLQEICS
Sequence of Thyrotropin receptor (Homo sapiens) (P16473 whole entry, looked up): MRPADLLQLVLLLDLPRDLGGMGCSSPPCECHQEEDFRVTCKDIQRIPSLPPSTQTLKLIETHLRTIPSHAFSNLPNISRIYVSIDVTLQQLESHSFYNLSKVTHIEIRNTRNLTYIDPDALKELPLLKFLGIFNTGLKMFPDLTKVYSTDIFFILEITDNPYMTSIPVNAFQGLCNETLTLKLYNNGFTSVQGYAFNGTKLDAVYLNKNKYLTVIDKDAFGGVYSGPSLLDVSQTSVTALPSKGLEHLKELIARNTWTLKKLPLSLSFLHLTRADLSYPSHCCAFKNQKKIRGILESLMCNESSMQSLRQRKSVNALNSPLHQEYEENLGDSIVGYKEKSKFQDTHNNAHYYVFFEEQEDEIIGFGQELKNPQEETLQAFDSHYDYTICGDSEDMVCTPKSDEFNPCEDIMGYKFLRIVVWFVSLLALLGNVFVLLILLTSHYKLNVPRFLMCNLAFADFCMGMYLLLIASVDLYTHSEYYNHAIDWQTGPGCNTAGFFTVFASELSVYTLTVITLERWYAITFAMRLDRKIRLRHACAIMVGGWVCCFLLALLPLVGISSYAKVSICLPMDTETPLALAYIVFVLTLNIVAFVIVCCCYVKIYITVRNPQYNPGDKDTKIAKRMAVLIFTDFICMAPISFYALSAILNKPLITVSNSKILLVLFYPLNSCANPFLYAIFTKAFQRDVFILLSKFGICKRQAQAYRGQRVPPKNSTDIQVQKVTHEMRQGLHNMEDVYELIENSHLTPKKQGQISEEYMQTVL

`CSc1cnc(C)cn1`: the Potency result in test [1], in test [2], in test [3], in test [4], in [5] and in test [6] was “inactive” each time. The Potency result in test [7], in test [8], in test [9], in [11] and in [13] was “inactive” in each case. In addition, the Potency is 56.4 µM (active) in [10] and 89.4 µM (active) in test [12].
For the compound `CC(=O)S[C@@H]1CC2=CC(=O)CC[C@]2(C)[C@H]2CC[C@@]3(C)[C@@H](CC[C@@]34CCC(=O)O4)[C@H]12`, the Potency result in [1], in test [15], in test [3], in [6], in [7] and in test [10] was “inactive” each time. The Potency result in test [11] and in test [12] was “inactive” each time. Besides, the Potency in test [14] was 54.5 µM (active).
As for `CCCCCCCCCCCCCCCCCC[N+](C)(C)C`, the Potency in [1] was 54.6 µM (active); in test [16], 54.6 µM (active); in [4] it was 55.1 µM (active); in test [7] it was 90.1 µM (active); in test [18], 24.4 µM (active); in test [9], 7.79 µM (active). Moreover, the Potency is 21.9 µM (active) in test [12] and 24.6 µM (active) in test [13]. In addition, the Potency result in test [15], in [17], in [5] and in [10] was “inactive” each time. Further, the activity change, positive = activation in test [19] is -79.1%.
For the compound `Cc1cccc2c1cc1ccc3cccc4ccc2c1c34`, the Potency result in [14], in test [2], in [16], in test [17], in [4] and in test [5] was “inactive” each time. Further, the Potency entry in [7], in test [18], in [8], in test [10] and in test [11] was “inactive” in each case. In addition, the Potency in test [15] is 15.7 µM (active). Also, the activity change, positive = activation in [19] is 35.4% (active).
Take `CC[C@H]1O[C@]2(CC[C@@H]1C)C[C@@H]1C[C@@H](C/C=C(\C)C[C@@H](C)/C=C/C=C3\CO[C@@H]4[C@H](O)C(C)=C[C@@H](C(=O)O1)[C@]34O)O2`: the Potency was 60.6 µM (active) in test [1]; 60.6 µM (active) in [2]; 19.2 µM (active) in test [16]; 21.7 µM (active) in test [4]; 44.6 µM (active) in test [5]; 50 µM (active) in [7]. The Potency in test [18] is 30.4 µM (active); in test [8] it was 43.3 µM (active); in test [9] it was 24.3 µM (active); in test [11], 43.3 µM (active); in [12], 43.3 µM (active); in test [13] it was 38.5 µM (active). In addition, the Potency entry in test [15], in test [17], in test [3] and in test [10] was “inactive” throughout. Besides, the activity change, positive = activation in test [19] was -67.4%.
